The results in this text go back to ChEMBL document CHEMBL4513156, “CO-ADD screening of NCPRI (Romania) compounds”.

Usually Inhibition stands for the change of the read-out against control, counted positive when it falls.

Experiment [1] relates to Klebsiella pneumoniae. As to conditions: Concentration 32 ug.mL-1; ASSAY_TEST Inhibition of Bacterial Growth; detection method Absorption (OD600); MEDIA CAMHB; plate type 384well; NBS; CORNING #3640; time 18 hr.
For experiment [2], the system named is Candida albicans. The following applies: 32 ug/mL.
Experiment [3] relates to Cryptococcus neoformans. The following applies: Concentration 32 ug.mL-1; ASSAY_TEST Inhibition of Fungal Growth; detection method Resazurin; Absorption (OD600-OD570); plate type 384well; NBS; CORNING #3640. (In general: Alamar Blue is a resazurin reagent that responds to reducing activity.)

Entries with a potency or affinity are not part of this list.

For the molecule `O=C(NNC(=O)[C@@H]1C[C@H](C(=O)O)[C@@H]2CC=C[C@@H]21)c1ccncc1`, the Inhibition in experiment [1] is 15.82%; in experiment [2], 1.29%; in experiment [3], -37.2%.

`O=C1C[C@H]2[C@H](/C=N/NC(=O)c3ccncc3)[C@H](C[C@@H]2Cl)O1`: the Inhibition was 20.57% in experiment [1], 3.46% in experiment [2] and -80.73% in experiment [3].

On to `CC(C)(C)[Si](C)(C)OCC1C2C[C@H]3C1[C@@H]3/C2=N/NC(=O)c1ccncc1` (stereo not given in full), for which the Inhibition was 15.16% in experiment [1], -2% in experiment [2] and -48.28% in experiment [3].

As for `O=C(NNC(=O)[C@@H]1C[C@H](C(=O)O)[C@@H]2CCC[C@@H]21)c1ccncc1`, the Inhibition is 17.49% in experiment [1], 2.57% in experiment [2] and -51.45% in experiment [3].

For the molecule `O=C(N/N=C/C[C@@H]1[C@@H](/C=C/[C@@H](O)COc2ccccc2)[C@H](O)C[C@@H]1O)c1ccncc1`, the Inhibition in experiment [1] is 13.01%; in experiment [2], 0.82%; in experiment [3], -89.18%.

With `O=C(N/N=C1/C[C@@H]2[C@@H](C(=O)O)[C@H]1C[C@H]2Cl)c1ccncc1`, the results for the Inhibition in experiment [1], in experiment [2] and in experiment [3] were 18.24%, 7.78% and -56.2%, respectively.

In the case of `O=C(N/N=C1\C[C@@H]2[C@@H](CO)[C@H]1C[C@H]2Cl)c1ccncc1`, the Inhibition in experiment [1] was 21.63%; in experiment [2] it was -0.38%; in experiment [3] it was -60.68%.

Regarding `CC(C)(C)[Si](C)(C)OC[C@H]1[C@H](CC=NNC(=O)c2ccncc2)[C@H](O)C[C@@H]1O[Si](C)(C)C(C)(C)C`, the Inhibition in experiment [1] was 19.31%; in experiment [2], 3.64%; in experiment [3], -64.37%.

For the molecule `NNC(=O)c1ccncc1` [ISONIAZID], the Inhibition in experiment [1] was 18.82%; in experiment [2] it was 0.98%; in experiment [3], -55.93%.

With `O=C(N/N=C1/C[C@H]2[C@H](CO)[C@@H]1C[C@@H]2Cl)c1ccncc1`, the Inhibition in experiment [1] is 18.7%; in experiment [2] it was 2.15%; in experiment [3] it was -80.47%.

As to `O=C(NN=CC[C@@H]1[C@@H](/C=C/[C@@H](O)CCc2ccccc2)[C@H](OC(=O)c2ccccc2)C[C@@H]1O)c1ccncc1`, the Inhibition is 14.41% in experiment [1], 5.97% in experiment [2] and -72.55% in experiment [3].

For the molecule `O=C(NN=CC[C@H]1[C@H](CO)[C@@H](O)C[C@H]1O)c1ccncc1`, the Inhibition in experiment [1] is 13.38%; in experiment [2] it was 0.85%; in experiment [3] it was -70.97%.

Take `O=C(N/N=C/CCCO)c1ccncc1`: the Inhibition is 3.72% in experiment [1], 0.75% in experiment [2] and -50.92% in experiment [3].

Turning to `O=C(N/N=C/C[C@@H]1[C@@H](/C=N/NC(=O)c2ccncc2)[C@H](O)C[C@@H]1O)c1ccncc1`, the Inhibition is 9.84% in experiment [1], 0.98% in experiment [2] and -79.15% in experiment [3].

As for `O=C(ON/N=C/[C@@H]1[C@@H]2C[C@H](Cl)[C@H]1C[C@H]2O)c1ccncc1`, the Inhibition in experiment [1] was 14.1%; in experiment [2] it was 5.82%; in experiment [3], -97.88%.

With `COC(=O)CCCCCC[C@@H]1[C@@H](/C=N/NC(=O)c2ccncc2)[C@H](OC(=O)c2ccccc2)C[C@@H]1O`, the Inhibition was 15.74% in experiment [1], 0.87% in experiment [2] and -95.25% in experiment [3].

Consider `O=C(NN=C[C@H]1[C@@H]2CCO[C@@H]2C[C@@H]1O)c1ccncc1`, for which the values for the Inhibition in experiment [1], in experiment [2] and in experiment [3] were 9.72%, 2.27% and -54.08%, respectively.

Take `CC(C)(C)[Si](C)(C)O[C@H](/C=C/[C@@H]1[C@@H](CC=NNC(=O)c2ccncc2)[C@@H](O)C[C@H]1O[Si](C)(C)C(C)(C)C)CCc1ccccc1`: the Inhibition in experiment [1] is 11.71%; in experiment [2] it was 0.84%; in experiment [3] it was -66.75%.

Turning to `O=C(N/N=C/C[C@@H]1[C@@H](/C=C/[C@@H](O)COc2cccc(Cl)c2)[C@H](O)C[C@@H]1O)c1ccncc1`, the Inhibition in experiment [1] was 18.63%; in experiment [2] it was 0.21%; in experiment [3], -81.79%.

In the case of `O=C(N/N=C1/C[C@@H]2[C@H](C1)[C@H](OC(=O)c1ccccc1)C[C@@H]2OC(=O)c1ccccc1)c1ccncc1`, the Inhibition is 10.86% in experiment [1], 16.2% in experiment [2] and -110.81% in experiment [3].

Consider `O=C(N/N=C/C[C@@H]1[C@@H](CO)[C@H](O)C[C@@H]1O)c1ccncc1`, for which the Inhibition in experiment [1] was 16.63%; in experiment [2], 0.37%; in experiment [3] it was -75.19%.

With `COC(=O)C[C@H]1[C@H](/C=N\NC(=O)c2ccncc2)[C@@H](O[Si](C)(C)C(C)(C)C)C[C@@H]1Cl`, the Inhibition in experiment [1] is 21.45%; in experiment [2], 1.67%; in experiment [3], -101.31%.

For `O=C(NNC(=O)c1cccc([N+](=O)[O-])c1C(=O)O)c1ccncc1`, the Inhibition in experiment [1] was 15.09%; in experiment [2] it was 1.9%; in experiment [3] it was -5.54%.

For `O=C(N/N=C1\C[C@@H]2[C@H](COC(c3ccccc3)(c3ccccc3)c3ccccc3)C[C@H](CO)[C@@H]2C1)c1ccncc1`, the Inhibition in experiment [1] is 2.31%; in experiment [2], 12.2%; in experiment [3], -65.69%.

Regarding `O=C(N/N=C1\CC[C@@H]2[C@H]1[C@H](OC(=O)c1ccccc1)C[C@@H]2OC(=O)c1ccccc1)c1ccncc1`, the Inhibition in experiment [1] is 13.57%; in experiment [2], 12.8%; in experiment [3], -65.69%.
